Compound activity from PubChem BioAssay.
CYP2C9 act: increases human cytochrome P450 2C9 activity. P11712. activation factor at 5 µM. recombinant CYP2C9, luciferin-H conversion, luminescence; active compounds read high; factor 1 = untreated enzyme, 0 = blocked. 1.4% of 96,000 active;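 active = activation factor of 2 or more for CYP2C9 at a 5 µM dose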;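 note: 0 = sulfaphenazole-blocked wells and 1 = vehicle-only wells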
CYP2C9 inhib: blocks human cytochrome P450 2C9; 20% of 96,000 active; CYP2C9 Supersomes, luciferin-H conversion, luminescence; P11712; inhibition, % at 5 µM;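 active = blocking of liver enzyme CYP2C9 beyond about 50% at 5 µM, limit read from the data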
CYP2C19 inhib: human CYP2C19 inhibition | inhibition, % at 5 µM | CYP2C19 Supersomes, luciferin-H EGE luminescence, 30 min | 21% of 96,000 active | P33261;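 active = CYP2C19 inhibition above a set limit at 5 µM in the primary screen, cut at about 50% in these data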;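 note: plate controls were negative control wells for no effect and 2.5 mM tranylcypromine positive control for full effect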
Target sequence (P33261 whole entry, looked up): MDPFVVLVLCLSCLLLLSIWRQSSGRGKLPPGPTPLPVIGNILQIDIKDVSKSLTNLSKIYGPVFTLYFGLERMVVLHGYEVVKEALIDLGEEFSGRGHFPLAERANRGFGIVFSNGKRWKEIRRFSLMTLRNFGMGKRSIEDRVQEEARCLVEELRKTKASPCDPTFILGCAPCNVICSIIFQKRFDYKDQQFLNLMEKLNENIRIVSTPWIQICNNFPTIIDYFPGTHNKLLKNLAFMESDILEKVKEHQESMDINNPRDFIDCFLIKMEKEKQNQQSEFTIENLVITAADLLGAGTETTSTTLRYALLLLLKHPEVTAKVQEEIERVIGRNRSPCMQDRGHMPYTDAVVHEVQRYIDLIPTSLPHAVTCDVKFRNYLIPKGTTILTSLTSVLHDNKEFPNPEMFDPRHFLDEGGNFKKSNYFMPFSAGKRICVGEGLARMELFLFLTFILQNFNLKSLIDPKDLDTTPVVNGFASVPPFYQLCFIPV
CYP2C19 act: cytochrome P450 2C19 (human) activation; activation factor at 5 µM; recombinant CYP2C19, luciferin-H EGE luminescence; active compounds read high; 0 = fully inhibited enzyme, 1 = untreated enzyme; 96,000 tested, under 10 active; P33261;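 active = activation factor of at least 2 at 5 µM in the primary screen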;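 note: 0 = wells with 2.5 mM tranylcypromine and 1 = vehicle-only wells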
Numbers without * were called inactive. This is a sample that favours compounds with a hit; in the whole collection about 31% have one here.

SMILES	CYP2C9 act	CYP2C9 inhib	CYP2C19 inhib	CYP2C19 act
CC(C)(C)NC(=O)c1cccc(NC(=O)c2cccc(O)c2)c1	0.8	17	-7	1.1
Cc1oc2c(c1C(=O)Nc1cccc3ccccc13)CCCC2	0.2	81*	85*	0.2
c1ccc(OCc2nnc3sc(-c4cccs4)nn23)cc1	0.4	58*	53*	0.5
Cc1ccc2nc(SCc3nnc(-c4cccs4)o3)[nH]c2c1	0.5	51*	43	0.6
CC(=O)c1cccc(NC(=O)N2CCCC2C(=O)Nc2ccccc2C)c1 (stereo unspecified)	0.4	56*	4	1
C=CCn1c(SCC(=O)N2CCc3ccccc3C2)nc2sc(C)cc2c1=O	0	96*	63*	0.4
COc1ccc(C2=NN(C(=O)c3cccc([N+](=O)[O-])c3)C(c3cccc([N+](=O)[O-])c3)C2)cc1 (stereo unspecified)	0.6	44	8	0.9
Cn1c(/C(C#N)=C(\O)c2ccc(S(=O)(=O)N3CCCCC3)cc2)nc2ccccc21	0.6	45	8	0.9
Cc1ccccc1OCCCCn1cnc2ccccc21	0.7	35	61*	0.4
Cc1csc(NC(=O)CSc2nnc(C)s2)n1	1.1	-6	-9	1.1
CCN(CCCNC(=O)CN(C)S(=O)(=O)c1ccc2c(c1)CCC(=O)N2)c1cccc(C)c1	0.4	64*	16	0.8
COc1ccc(CN2CCN(S(=O)(=O)c3ccc(C)cc3)CC2)cc1Br	0.5	45	23	0.8
CCOC(=O)C1=C(C)OC(N)=C(C#N)C1c1cc(Cl)c(OCC(N)=O)c(OC)c1 (stereo unspecified)	0.1	89*	41	0.6
N=C1C=CC=C2C1=NC1(CCCCC1)N2O	0.8	22	18	0.8
CCOC(=O)C1CCCN(C(=O)COC(=O)C2=COCCO2)C1 (stereo unspecified)	1.1	-15	25	0.8
Cc1ccc(NC(=S)N2CCC(c3nc4ccccc4s3)CC2)cc1	0.4	57*	32	0.7
CSc1c(-c2ccccc2)nc2ccc(Cl)cc2c1C(=O)O	0.2	81*	2	1
O=C(Nc1ccccc1F)c1ccc2nc(N3C(=O)CCC3=O)sc2c1	1	0	27	0.7
COC(=O)C1=C(N)OC2=C(C(=O)CC(C)(C)C2)C1c1ccoc1 (stereo unspecified)	0.5	55*	47	0.5
CC1CCCC(C)N1C(=O)CSc1nnnn1-c1cccc2c1CCCC2 (stereo unspecified)	1.3	-34	26	0.7
COc1ccc(-c2nnc3n2N=C(c2cccc(Br)c2)CS3)cc1OC	0.6	44	36	0.6
COC(=O)c1ccccc1NC(=O)C1CC(=O)N(c2ccc(C)cc2)C1 (stereo unspecified)	0.4	57*	29	0.7
CCCC(C(=O)NCc1ccco1)N(C(=O)CNS(=O)(=O)c1ccccc1)c1ccccc1OC (stereo unspecified)	0.9	12	40	0.6
COC(=O)c1cc(OC)c(OC)cc1NC(=S)N1CCCC(CO)C1 (stereo unspecified)	1.2	-18	9	0.9
COc1ccc(Cl)cc1CSc1n[nH]c(C)n1	0.8	15	88*	0.1
SMILES	CYP2C9 act	CYP2C9 inhib	CYP2C19 inhib	CYP2C19 act
Cc1nnc(NC(=O)CSc2cn(CCNC(=O)c3ccccc3)c3ccccc23)s1	0.5	49	13	0.9
O=C(NCCN1CCN(c2ccccc2)CC1)c1cccn2c(=O)c3cc(Cl)ccc3nc12	0.4	64*	39	0.6
Cn1c(SCC(=O)Nc2ccccc2F)nnc1-c1ccc(S(=O)(=O)N2CCOCC2)cc1	1	1	1	1
O=C(COC(=O)c1cccs1)NCc1ccco1	0.8	20	70*	0.3
O=C(Cn1ccc2ccccc2c1=O)NCCC(=O)NC1CCN(Cc2ccccc2)CC1	1.3	-25	-14	1.1
CCOc1ccc2nc(NC(=O)CSc3nc(SC)ns3)sc2c1	1	4	-9	1.1
CSc1nc(C)cc(SCCO)n1	1.2	-20	5	0.9
CCCCOc1ccccc1Cn1c(=O)oc2ccc(C)cc21	0.1	88*	87*	0.1
Cc1ccc(/C(O)=C2/C(=O)C(=O)N(Cc3cccnc3)C2c2ccccn2)cc1 (stereo unspecified)	0.1	90*	66*	0.3
Cc1ccc2[nH]c(=O)c(CN(CC3CCCO3)S(=O)(=O)c3c(C)ccc4nsnc34)cc2c1 (stereo unspecified)	0.5	52*	29	0.7
Cc1ccc(OCC(=O)N2CCN(C(=O)CCC3CCCC3)CC2)cc1	0.4	56*	56*	0.4
CC(=O)Nc1ccc(S(=O)(=O)N2CCCN(S(=O)(=O)c3ccc(NC(C)=O)cc3)CC2)cc1	0.4	61*	30	0.7
Cc1ccc(Cl)cc1N1CCN(S(=O)(=O)c2c(C)[nH]c(=O)[nH]c2=O)CC1	0.7	26	24	0.8
O=C(COc1ccccc1F)Nc1ccc(S(=O)(=O)NCc2ccco2)cc1	0.5	53*	17	0.8
O=C(CCn1nnc2ccccc21)N1CCC(O)(c2cccc(F)c2)CC1	0.5	52*	43	0.6
COCCCn1c(Cc2ccccc2)nnc1SCC(=O)N1CCCCC1	0.6	38	14	0.9
Cc1ccc(NC(C(N)=O)c2c(C)[nH]c(=O)[nH]c2=O)cc1 (stereo unspecified)	0.9	5	-4	1
COc1ccc(C(=O)NC(Cc2ccccc2)c2ccc3c(c2)OCCCO3)cc1 (stereo unspecified)	0.4	57*	21	0.8
Cc1cc(=O)oc2ccc(OCC(=O)NCc3ccco3)cc12	0.9	8	-2	1
CCOC(=O)Nc1nnc(-c2ccc(OC)c(OC)c2)s1	1.3	-28	-1	1
O=C(Cc1c[nH]c2ccccc12)OCC(=O)c1ccccc1	2.2*	-120	23	0.8
COc1cccc(CN2CCCN(S(=O)(=O)c3ccc(Br)cc3)CC2)c1	1	0	79*	0.2
COc1ccccc1Nc1ncnc2ccc(C)cc12	1	-5	-9	1.1
CCOC(=O)C(C#N)C(Cc1ccccc1)c1ccco1 (stereo unspecified)	0.3	70*	92*	0.1
Cc1ccc(-c2nn(-c3cc(Cl)ccc3[N+](=O)[O-])c(=O)c3ccccc23)cc1C	0.7	33	24	0.8
SMILES	CYP2C9 act	CYP2C9 inhib	CYP2C19 inhib	CYP2C19 act
N#Cc1ccc(NC(=O)Nc2ccc(Cl)cc2)cc1	0.9	7	16	0.8
COc1cccc(N/C=C(\C#N)c2ccc(OCCCF)cc2)c1	0.6	42	14	0.9
Cc1ccc(N2C(=O)CC(n3nc(C)cc3C)C2=O)cc1 (stereo unspecified)	1.2	-25	4	1
O=C(COc1ccc(Cl)cc1)N1CCN(C(=O)c2cccc(F)c2)CC1	1	-1	23	0.8
C=CCc1cccc(CNc2c(C)n(C)n(-c3ccccc3)c2=O)c1O	0.9	12	56*	0.4
COc1cc(NC(=O)c2cccs2)c(C(=O)OCC(=O)NCc2ccco2)cc1OC	0.2	82*	27	0.7
